Measurements as given in PubChem BioAssay (NCI).
The panel holds about 83,000 compounds, 20% with a hit somewhere; the sample as a whole holds those more often.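 Cells were grown in 96-well plates and exposed to the test compound at a single concentration for 48 hours; results are reported as percent growth, with values below 10 considered active.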 Active and inactive are the calls of the source.

Columns and labels:
Assay in all cases: NCI-60 one-dose screen, 48 h (100 = growth as untreated, 0 = no growth, -100 = all killed)
Conditions in all cases: 10 µM unless noted
RPMI-8226 leukemia = tested on: RPMI-8226 leukemia
OVCAR-8 ovarian = tested on: OVCAR-8 ovarian
OVCAR-5 ovarian = tested on: OVCAR-5 ovarian
SK-OV-3 ovarian = tested on: SK-OV-3 ovarian
IGROV1 ovarian = tested on: IGROV1 ovarian
NCI/ADR-RES ovarian = tested on: NCI/ADR-RES ovarian
T-47D breast = tested on: T-47D breast
BT-549 breast = tested on: BT-549 breast
MDA-MB-435 melanoma = tested on: MDA-MB-435 melanoma
SW-620 colon = tested on: SW-620 colon
MCF7 breast = tested on: MCF7 breast
HCT-116 colon = tested on: HCT-116 colon
HCC-2998 colon = tested on: HCC-2998 colon
KM12 colon = tested on: KM12 colon
OVCAR-4 ovarian = tested on: OVCAR-4 ovarian
OVCAR-3 ovarian = tested on: OVCAR-3 ovarian
HS 578T breast = tested on: HS 578T breast

Measured: growth

COc1ccc2c(c1)cn1c3ccc(OC)cc3[nH]c(=O)c21
active: RPMI-8226 leukemia -37.8% | OVCAR-8 ovarian -47.4% | IGROV1 ovarian -54% | NCI/ADR-RES ovarian -2.47% | T-47D breast -32.2% | BT-549 breast -0.958% | MDA-MB-435 melanoma -80% | SW-620 colon -38.9% | MCF7 breast -47.5% | HCT-116 colon -75.8% | HCC-2998 colon -68.5% | KM12 colon -61.7%
inactive: OVCAR-5 ovarian 21.3% | SK-OV-3 ovarian 22.5%

COc1ccc(N2CCN(Cc3cc(C(=O)/C=C/c4c[nH]c5ccccc45)ccc3O)CC2)cc1
inactive: RPMI-8226 leukemia 94.8% | OVCAR-8 ovarian 95.5% | OVCAR-5 ovarian 106% | OVCAR-4 ovarian 93% | SK-OV-3 ovarian 93.5% | OVCAR-3 ovarian 114% | HS 578T breast 105% | NCI/ADR-RES ovarian 106% | T-47D breast 93.8% | BT-549 breast 107% | MDA-MB-435 melanoma 105% | SW-620 colon 104% | MCF7 breast 97.4% | HCT-116 colon 110% | KM12 colon 110%

COc1ccc(-c2nc3sccn3c2/C=C/C(=O)c2cc(F)cc(F)c2)cc1
active: RPMI-8226 leukemia 6.15%
inactive: OVCAR-8 ovarian 80.7% | OVCAR-5 ovarian 102% | OVCAR-4 ovarian 66.2% | SK-OV-3 ovarian 75.3% | OVCAR-3 ovarian 54.7% | NCI/ADR-RES ovarian 78% | T-47D breast 40.5% | BT-549 breast 127% | MDA-MB-435 melanoma 94.2% | SW-620 colon 53.9% | MCF7 breast 20.3% | HCT-116 colon 53.7% | HCC-2998 colon 51.3% | KM12 colon 84.3%

N#Cc1ccc(N2Cc3ccccc3OC3=C2C(=O)c2c(O)ccc(O)c2C3=O)cc1
active: RPMI-8226 leukemia 5.99% | OVCAR-8 ovarian 3.86% | OVCAR-5 ovarian -1.88% | OVCAR-4 ovarian -43.4% | OVCAR-3 ovarian -93.2% | HS 578T breast -14.4% | T-47D breast -46% | BT-549 breast -17.9% | MDA-MB-435 melanoma -43.9% | SW-620 colon -67.5% | HCT-116 colon -44.3% | KM12 colon 8.89%
inactive: SK-OV-3 ovarian 63.8% | NCI/ADR-RES ovarian 19.7% | HCC-2998 colon 30.7%

Cc1ccc(NS(=O)(=O)c2cc(C)ccc2C)cc1
active: OVCAR-3 ovarian 3.62% | NCI/ADR-RES ovarian 2.96% | MDA-MB-435 melanoma -24%
inactive: RPMI-8226 leukemia 13.6% | OVCAR-8 ovarian 54.8% | OVCAR-5 ovarian 82.8% | OVCAR-4 ovarian 92.6% | SK-OV-3 ovarian 56.3% | IGROV1 ovarian 53.8% | T-47D breast 47.9% | BT-549 breast 39.1% | SW-620 colon 19.9% | HCT-116 colon 17.6% | HCC-2998 colon 50.9% | KM12 colon 16.2%

COP(=O)(OC)/C(=N\NS(=O)(=O)c1ccc(C)cc1)c1ccccc1
inactive: RPMI-8226 leukemia 109% | OVCAR-8 ovarian 106% | OVCAR-5 ovarian 91% | SK-OV-3 ovarian 91.7% | OVCAR-3 ovarian 103% | NCI/ADR-RES ovarian 95.8% | T-47D breast 94.7% | BT-549 breast 125% | MDA-MB-435 melanoma 106% | SW-620 colon 105% | HCT-116 colon 103% | HCC-2998 colon 102% | KM12 colon 103%

COc1ccc(-n2c(=S)sc3c(Cl)nc(C)nc32)c(OC)c1
active: OVCAR-8 ovarian 0.172% | IGROV1 ovarian -17.3% | OVCAR-3 ovarian -20.7% | HCT-116 colon 0.658%
inactive: OVCAR-5 ovarian 87% | OVCAR-4 ovarian 95.6% | SK-OV-3 ovarian 80.1% | HS 578T breast 72.6% | NCI/ADR-RES ovarian 78.5% | T-47D breast 51.3% | BT-549 breast 90.8% | MDA-MB-435 melanoma 30.9% | SW-620 colon 45.4% | MCF7 breast 13.8% | HCC-2998 colon 35.4% | KM12 colon 25.4%

CCCCN(CCCC)c1ccc(C(=N)c2ccc(N(CCCC)CCCC)cc2)cc1
active: OVCAR-8 ovarian -82.1% | OVCAR-5 ovarian -82.4% | OVCAR-4 ovarian -79.3% | SK-OV-3 ovarian -22.6% | IGROV1 ovarian -53.5% | OVCAR-3 ovarian -99.2% | HS 578T breast -45% | NCI/ADR-RES ovarian -87.5% | T-47D breast -31.3% | BT-549 breast -7.68% | MDA-MB-435 melanoma -72.4% | SW-620 colon -84% | MCF7 breast -85.5% | HCT-116 colon -99.9% | HCC-2998 colon -96.7% | KM12 colon -95.1%

Cc1c(C(N)=O)sc2c1c(=O)n(Cc1ccccc1)c1nnc(Nc3ccccc3)n21
inactive: RPMI-8226 leukemia 148% | OVCAR-8 ovarian 89.2% | OVCAR-5 ovarian 104% | OVCAR-4 ovarian 117% | SK-OV-3 ovarian 99.1% | IGROV1 ovarian 104% | OVCAR-3 ovarian 115% | NCI/ADR-RES ovarian 103% | T-47D breast 89% | BT-549 breast 123% | MDA-MB-435 melanoma 103% | SW-620 colon 108% | MCF7 breast 100% | HCT-116 colon 94.2% | HCC-2998 colon 110% | KM12 colon 93.6%

NC(N)=Nc1nc2ccccc2o1
inactive: RPMI-8226 leukemia 58.2% | OVCAR-8 ovarian 110% | OVCAR-5 ovarian 110% | OVCAR-4 ovarian 110% | SK-OV-3 ovarian 107% | IGROV1 ovarian 102% | NCI/ADR-RES ovarian 95.1% | T-47D breast 98.3% | BT-549 breast 89.9% | MDA-MB-435 melanoma 122% | SW-620 colon 95.7% | MCF7 breast 96.8% | HCT-116 colon 95.5% | HCC-2998 colon 82.5% | KM12 colon 95.9%

C=C1C(=O)O[C@H]2[C@H]1CC/C(COC(=O)NCc1ccccc1OC)=C\CC[C@@]1(C)O[C@@H]21
active: OVCAR-3 ovarian -1.44% | SW-620 colon 0.256% | HCT-116 colon -26.1%
inactive: RPMI-8226 leukemia 25.7% | OVCAR-8 ovarian 10.5% | OVCAR-5 ovarian 73% | OVCAR-4 ovarian 41.7% | SK-OV-3 ovarian 85.8% | HS 578T breast 40.1% | NCI/ADR-RES ovarian 86% | T-47D breast 31.5% | BT-549 breast 26.7% | MDA-MB-435 melanoma 44.4% | HCC-2998 colon 93.9% | KM12 colon 62.3%

COc1ccc(-n2c(=O)sc3c(Cl)nc(C)nc32)c(OC)c1
inactive: RPMI-8226 leukemia 106% | OVCAR-8 ovarian 56.9% | OVCAR-5 ovarian 92% | OVCAR-4 ovarian 101% | SK-OV-3 ovarian 83.8% | OVCAR-3 ovarian 68.8% | HS 578T breast 93.9% | NCI/ADR-RES ovarian 101% | T-47D breast 84.7% | BT-549 breast 91.6% | MDA-MB-435 melanoma 69.5% | SW-620 colon 74.8% | MCF7 breast 97.6% | HCC-2998 colon 87.3% | KM12 colon 90%

COc1cc(Nc2nc(N[C@H]3CCCC[C@@H]3N)nc3cc[nH]c(=O)c23)cc(OC)c1
active: IGROV1 ovarian 8.81% | BT-549 breast -27% | HCT-116 colon 7.88% | KM12 colon 7.39%
inactive: OVCAR-8 ovarian 14.5% | OVCAR-5 ovarian 22.2% | SK-OV-3 ovarian 24.1% | OVCAR-3 ovarian 70.4% | NCI/ADR-RES ovarian 100% | T-47D breast 83.6% | MDA-MB-435 melanoma 33.4% | HCC-2998 colon 32.1%

COc1ccc(NC(=O)c2c(Nc3ccc(OC)cc3OC)n[nH]c2N)c(OC)c1
inactive: OVCAR-8 ovarian 96.4% | OVCAR-5 ovarian 96.3% | OVCAR-4 ovarian 102% | SK-OV-3 ovarian 92% | IGROV1 ovarian 93.7% | OVCAR-3 ovarian 106% | HS 578T breast 96% | NCI/ADR-RES ovarian 101% | T-47D breast 83% | BT-549 breast 93.7% | MDA-MB-435 melanoma 95.2% | SW-620 colon 102% | MCF7 breast 76.4% | HCT-116 colon 90.1% | HCC-2998 colon 107% | KM12 colon 102%

COc1cc(-c2nn(-c3cccc(NC(=O)c4ccccc4)c3)cc2-c2ccncc2)ccc1Cl
inactive: OVCAR-8 ovarian 19.6% | OVCAR-5 ovarian 66.4% | OVCAR-4 ovarian 46.5% | SK-OV-3 ovarian 42.1% | IGROV1 ovarian 47.4% | T-47D breast 21.8% | SW-620 colon 18.4% | HCC-2998 colon 20.1% | KM12 colon 12.3%
active: RPMI-8226 leukemia 9.39% | OVCAR-3 ovarian 0.0228% | NCI/ADR-RES ovarian 0.342% | BT-549 breast 1.29% | MDA-MB-435 melanoma -57.9% | MCF7 breast 4.67% | HCT-116 colon 8.58%

COc1ccc(-c2ccc(C)n2-c2ccc(-c3nc4ccccc4s3)cc2)cc1
inactive: OVCAR-8 ovarian 95.8% | OVCAR-5 ovarian 101% | OVCAR-4 ovarian 92.9% | SK-OV-3 ovarian 80.3% | IGROV1 ovarian 92.8% | OVCAR-3 ovarian 107% | HS 578T breast 97.5% | NCI/ADR-RES ovarian 89.9% | T-47D breast 73.3% | BT-549 breast 108% | MDA-MB-435 melanoma 89.6% | SW-620 colon 89.6% | MCF7 breast 92.7% | HCT-116 colon 85.5% | HCC-2998 colon 91.7% | KM12 colon 86.3%

Cc1ccc(CSC(=N)N)cc1C
inactive: RPMI-8226 leukemia 78.7% | OVCAR-8 ovarian 109% | OVCAR-5 ovarian 114% | OVCAR-4 ovarian 101% | SK-OV-3 ovarian 111% | IGROV1 ovarian 106% | OVCAR-3 ovarian 116% | NCI/ADR-RES ovarian 98.8% | T-47D breast 108% | BT-549 breast 98.1% | MDA-MB-435 melanoma 112% | SW-620 colon 102% | MCF7 breast 101% | HCT-116 colon 105% | HCC-2998 colon 100% | KM12 colon 107%

COc1ccc(Nc2nn3c(C)cc(C)nc3c2C(=O)Nc2ccc(C)cc2)c(OC)c1
inactive: RPMI-8226 leukemia 102% | OVCAR-8 ovarian 100% | OVCAR-5 ovarian 82.9% | OVCAR-4 ovarian 102% | SK-OV-3 ovarian 87.7% | IGROV1 ovarian 97.1% | OVCAR-3 ovarian 105% | NCI/ADR-RES ovarian 105% | T-47D breast 87.7% | BT-549 breast 96.2% | MDA-MB-435 melanoma 105% | SW-620 colon 105% | MCF7 breast 101% | HCT-116 colon 99% | HCC-2998 colon 94.2% | KM12 colon 100%

Nc1cc2c(cc1C(=O)c1cccc(F)c1)OCCO2
inactive: OVCAR-8 ovarian 91.1% | OVCAR-5 ovarian 98.2% | OVCAR-4 ovarian 105% | SK-OV-3 ovarian 93.3% | IGROV1 ovarian 89.7% | OVCAR-3 ovarian 116% | HS 578T breast 111% | NCI/ADR-RES ovarian 97.9% | T-47D breast 93.6% | BT-549 breast 84.5% | MDA-MB-435 melanoma 92.1% | SW-620 colon 105% | MCF7 breast 99.2% | HCT-116 colon 100% | HCC-2998 colon 95.4% | KM12 colon 100%
